Results filed as inconclusive are left out. Calls of active or inactive are those of the source. Calls come from the whole dose curve; as a rule, active = well fitted curve in the direction sought with a large enough effect in the repeat runs; inconclusive = weak or mixed curves; inactive = no such curve, though single readings can be large; an effect the other way counts as inactive or inconclusive.
What was measured:
[1] = A CellTox Green Cytotoxicity Assay to monitor cytotoxicity in HEK293 cells - 40 hour (AID 1224871); note: nearly all actives have a fitted effect of over 45% in size
Procedure, shortened: (§1)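 Read-out: fluorescence of a cell-impermeant cyanine dye staining DNA of dead cells, proportional to cytotoxicity. HEK293, 600 cells/well with reagent, compound (23 nL DMSO) added after 5 h; reads at 0, 8, 16, 24, 32, 40 h.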

[2] = qHTS RealTime-Glo MT Cell Viability Assay in HepG2 cells - 8 hour (AID 1224873); note: nearly all actives have a fitted effect of over 55% in size
Procedure, shortened: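 Real-time viability: cells seeded at 600 per well together with NanoLuc and cell-permeant prosubstrate, compounds added after 5 h incubation. Luminescence tracked at 0, 8, 16, 24, 32 and 40 h of exposure.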

[3] = A CellTox Green Cytotoxicity Assay to monitor cytotoxicity in HEK293 cells - 24 hour (AID 1224875); note: series mostly up to about 77 µM; nearly all actives have a fitted effect of over 45% in size
Procedure, shortened: as §1

[4] = A CellTox Green Cytotoxicity Assay to monitor cytotoxicity in HepG2 cells - 16 hour (AID 1224876); note: nearly all actives have a fitted effect of over 45% in size
Procedure, shortened: (§2)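 HepG2, 600 cells/well premixed w/ CellTox Green; 5 h settle, 37 C/5% CO2; pintool cpd add (DMSO); 37 C, 40 h; fluorescence read at 0, 8, 16, 24, 32, 40 h.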

[5] = qHTS RealTime-Glo MT Cell Viability Assay in HepG2 cells - 32 hour (AID 1224877); note: nearly all actives have a fitted effect of over 55% in size
Procedure, shortened: (§3)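 HepG2 cells were seeded at 600 cells/well together with NanoLuc luciferase and a cell-permeant prosubstrate, preincubated 5 h at 37 C/5% CO2, then pin-dosed with compounds in DMSO. Nonlytic luminescence from viable cells was read at each time point.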

[6] = A CellTox Green Cytotoxicity Assay to monitor cytotoxicity in HepG2 cells - 24 hour (AID 1224878); note: nearly all actives have a fitted effect of over 45% in size; note: potency is the fitted concentration of half-maximal effect
Procedure, shortened: as §2

[7] = A CellTox Green Cytotoxicity Assay to monitor cytotoxicity in HepG2 cells - 40 hour (AID 1224879); note: nearly all actives have a fitted effect of over 40% in size; note: potency is the fitted concentration of half-maximal effect
Procedure, shortened: as §2

[8] = qHTS RealTime-Glo MT Cell Viability Assay in HEK293 cells - 0 hour (AID 1224880)
Procedure, shortened: (§4)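 Luminescence readout at each listed time point; HEK293, 600 cells/well, RealTime-Glo MT reagent added with cells; compounds pinned (23 nL in DMSO) after 5 h at 37 C; continuous culture at 37 C.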

[9] = A CellTox Green Cytotoxicity Assay to monitor cytotoxicity in HEK293 cells - 32 hour (AID 1224881); note: nearly all actives have a fitted effect of over 40% in size
Procedure, shortened: as §1

[10] = A CellTox Green Cytotoxicity Assay to monitor cytotoxicity in HepG2 cells - 0 hour (AID 1224882); note: nearly all actives have a fitted effect of over 35% in size
Procedure, shortened: as §2

[11] = A CellTox Green Cytotoxicity Assay to monitor cytotoxicity in HepG2 cells - 32 hour (AID 1224883); note: nearly all actives have a fitted effect of over 50% in size; note: potency is the fitted concentration of half-maximal effect
Procedure, shortened: as §2

[12] = A CellTox Green Cytotoxicity Assay to monitor cytotoxicity in HEK293 cells - 8 hour (AID 1224884); note: nearly all actives have a fitted effect of over 35% in size; note: potency is the fitted concentration of half-maximal effect
Procedure, shortened: as §1

[13] = qHTS RealTime-Glo MT Cell Viability Assay in HepG2 cells - 16 hour (AID 1224885); note: nearly all actives have a fitted effect of over 50% in size
Procedure, shortened: as §3

[14] = qHTS RealTime-Glo MT Cell Viability Assay in HEK293 cells - 8 hour (AID 1224887); note: nearly all actives have a fitted effect of over 50% in size; note: potency is the fitted concentration of half-maximal effect
Procedure, shortened: as §4

[15] = A CellTox Green Cytotoxicity Assay to monitor cytotoxicity in HEK293 cells - 16 hour (AID 1224888); note: nearly all actives have a fitted effect of over 35% in size
Procedure, shortened: as §1

[16] = qHTS RealTime-Glo MT Cell Viability Assay in HepG2 cells - 0 hour (AID 1224889); note: nearly all actives have a fitted effect of over 50% in size
Procedure, shortened: as §3

[17] = A CellTox Green Cytotoxicity Assay to monitor cytotoxicity in HepG2 cells - 8 hour (AID 1224890); note: nearly all actives have a fitted effect of over 45% in size
Procedure, shortened: as §2

[18] = qHTS RealTime-Glo MT Cell Viability Assay in HEK293 cells - 40 hour (AID 1224874); settings: RealTime-Glo luminescence; max response: stronger effect = lower value; note: nearly all actives have a fitted effect of over 50% in size; note: potency is the fitted concentration of half-maximal effect
Procedure, shortened: as §4

[19] = qHTS RealTime-Glo MT Cell Viability Assay in HEK293 cells - 16 hour (AID 1224872); note: nearly all actives have a fitted effect of over 50% in size; note: potency is the fitted concentration of half-maximal effect
Procedure, shortened: (§5)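 HEK293 cells were seeded at 600 cells/well together with NanoLuc luciferase and cell-permeant prosubstrate, preincubated 5 h at 37 C/5% CO2, then given compound in DMSO by pintool. Luminescence from viable-cell prosubstrate reduction was read repeatedly over 40 h.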

[20] = qHTS RealTime-Glo MT Cell Viability Assay in HEK293 cells - 24 hour (AID 1224886); note: nearly all actives have a fitted effect of over 50% in size; note: potency is the fitted concentration of half-maximal effect
Procedure, shortened: as §5
% is set by controls: 0 for no effect and ±100 for the full control effect.

CC(C1CC1)C(O)(Cn1cncn1)c1ccc(Cl)cc1 (stereo not given)
inactive: Potency [1] | Potency [2] | Potency [3] | Potency [4] | Potency [5] | Potency [6] | Potency [7] | outcome [8] | Potency [9] | outcome [10] | Potency [11] | Potency [12] | Potency [13] | Potency [14] | Potency [15] | Potency [16] | Potency [17]

O=C(CCCN1CCC(n2c(=O)[nH]c3ccccc32)CC1)c1ccc(F)cc1
inactive: Potency [1] | Potency [2] | max response [18] -27.9% | Potency [3] | Potency [5] | Potency [6] | Potency [7] | outcome [8] | Potency [9] | outcome [10] | Potency [12] | Potency [13] | Potency [15] | Potency [17]

CC1(C)C(=O)NC(=O)NC1=O
inactive: Potency [19] | Potency [2] | max response [18] -10.9% | Potency [4] | Potency [5] | Potency [6] | Potency [7] | outcome [8] | outcome [10] | Potency [11] | Potency [13] | Potency [20] | Potency [14] | Potency [16] | Potency [17]
active: Potency [12] 49 µM

CC(C)(C)OC(=O)c1ncn2c1[C@@H]1CCCN1C(=O)c1c(Br)cccc1-2
inactive: Potency [1] | Potency [2] | max response [18] -21.6% | Potency [3] | Potency [4] | Potency [5] | Potency [6] | Potency [7] | outcome [8] | Potency [9] | outcome [10] | Potency [11] | Potency [12] | Potency [20] | Potency [14] | Potency [15] | Potency [16] | Potency [17]

Cc1ncc2n1-c1ccc(Cl)cc1C(c1ccccc1F)=NC2
inactive: Potency [1] | Potency [2] | Potency [3] | Potency [4] | Potency [5] | Potency [6] | Potency [7] | outcome [8] | Potency [9] | outcome [10] | Potency [11] | Potency [14] | Potency [15] | Potency [17]
active: Potency [18] 19 µM

CC1=C(C(=O)Nc2ccccc2)S(=O)(=O)CCO1
inactive: Potency [2] | Potency [3] | Potency [4] | Potency [5] | Potency [6] | Potency [7] | Potency [9] | outcome [10] | Potency [14] | Potency [15] | Potency [17]
active: Potency [18] 43.6 µM

CC1(C(=O)Nc2ccc(O)c(Cl)c2Cl)CCCCC1
inactive: Potency [2] | Potency [5] | outcome [8] | outcome [10] | Potency [13] | Potency [15]

O=[N+]([O-])c1cccc2c([N+](=O)[O-])cccc12
active: Potency [18] 49.2 µM | Potency [20] 49.2 µM
inactive: Potency [1] | Potency [2] | Potency [3] | Potency [4] | Potency [5] | Potency [6] | Potency [9] | outcome [10] | Potency [11] | Potency [12] | Potency [13] | Potency [15] | Potency [17]

CCOP(=O)(N=C1SCCS1)OCC
inactive: Potency [1] | Potency [2] | max response [18] 21.4% | Potency [3] | Potency [4] | Potency [5] | Potency [6] | Potency [7] | outcome [8] | Potency [9] | outcome [10] | Potency [20] | Potency [14] | Potency [15] | Potency [16] | Potency [17]

C=CCC1=C(C)[C@@H](OC(=O)[C@@H]2[C@@H](C=C(C)C)C2(C)C)CC1=O
inactive: Potency [2] | Potency [4] | Potency [5] | outcome [8] | outcome [10] | Potency [12] | Potency [15] | Potency [17]
active: Potency [19] 11 µM | Potency [18] 21.9 µM | Potency [6] 49 µM | Potency [7] 49 µM | Potency [11] 49 µM | Potency [20] 12.3 µM | Potency [14] 6.92 µM

CSc1nc(N=[N+]=[N-])nc(NC(C)C)n1
inactive: Potency [1] | Potency [2] | Potency [3] | Potency [4] | Potency [5] | Potency [6] | Potency [7] | outcome [8] | Potency [9] | outcome [10] | Potency [11] | Potency [12] | Potency [13] | Potency [15] | Potency [16] | Potency [17]
